# Results taken from PubChem BioAssay (NCI).
# About 79,000 compounds went through this panel and 15% of them were active in at least one assay; those are over-represented in the sample as a whole. A number with no mark means an inactive call. Cut-off read from the data, not from the text of the source: active = growth inhibition above about 70%; inactive = the rest. Where a SMILES comes first, the peptide text is derived from it. The star is where a group is joined. Boc = CC(C)(C)OC(=O)*; OBn = c1ccc(CO*)cc1; Bn = c1ccc(C*)cc1
# Assay: NCI Yeast Anticancer Drug Screen. Data for the cln2 rad14 strain (AID 165);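 note: 0% = growth equal to vehicle treated cultures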
# Details: S. cerevisiae cln2 rad14 strain, at 50.0 µM, stronger effect = higher value
# Summary of the method: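 The screen exposed genetically defined yeast (cln2 rad14) to test compounds and scored growth inhibition relative to vehicle-treated controls.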
row,Structure (SMILES),growth inhibition
1,O=[N+]([O-])c1ccccc1N=Nc1c(O)[nH]c2c(Cl)cc(Cl)cc12,-16.2%
2,CC1=CCC2N=C(c3ccccc3)CC2(C)C1=O (stereo not given),-11.3%
3,CCN(CC)CCOc1ccc(/C(C#N)=C/c2ccc(OCCN3CCCCC3)cc2)cc1,64.9%
4,O=C1c2cc([N+](=O)[O-])ccc2-c2c(Cl)cc(NC(=O)C(F)(F)F)cc21,-40%
5,COc1ccc(C2SCC(=O)N2c2nncs2)cc1F (stereo not given),2.9%
6,CC(=O)OCC1OC(OC(C)=O)C(NS(=O)(=O)Cc2ccccc2)C(OC(C)=O)C1OC(C)=O (stereo not given),-1.35%
7,COc1ccc(/C=C2\C=Cc3ccccc32)cc1OC,13.4%
8,Cc1ccc(N2C(=O)CS/C2=C(\C#N)c2nc3ccccc3[nH]2)cc1,-57.9%
9,CCN(CC)/C(C=[N+]=[N-])=N\C(N)=N\S(=O)(=O)c1ccc(OC)cc1,-28%
10,O=C1c2ccccc2C(=O)N1CNc1cccc(NCN2C(=O)c3ccccc3C2=O)c1,16.1%
11,CCN(CC)CC(O)c1cccc2cc(Cl)ccc12 (stereo not given),-15.2%
12,C=C1C(=O)OC2CCCC(O)C12 (stereo not given),-39%
13,CCSC(SCC)C(SCC)C(OC(=O)c1ccccc1)C(OC(=O)c1ccccc1)C(COC(=O)c1ccccc1)OC(=O)c1ccccc1 (stereo not given),-5.3%
14,O=C(O)C(CO)Nc1ccccc1 (stereo not given),12.9%
15,N#CCCP(=O)(O)CO,0.1%
16,COc1ccc(O)c(C(=O)O)c1,12.6%
17,Cc1ccc2ccccc2c1CC(=O)NN,-25.2%
18,Cc1cc2ccccc2c(Br)c1C,-36.8%
19,O=C(c1ccccc1)c1cccnc1,-25.1%
20,Cc1ccc(S(=O)(=O)CCN2CCOCC2)cc1,-32.3%

row,Structure (SMILES),growth inhibition
1,COc1cc2nncc(SCc3ccc(Cl)cc3Cl)c2cc1OC,23.8%
2,COCC(C)OC(=O)c1ccccc1Cl (stereo not given),2.65%
3,CCOC(=O)C(Cc1ccc(O)cc1)NC(=O)C(CSC(c1ccccc1)(c1ccccc1)c1ccccc1)NC(c1ccccc1)(c1ccccc1)c1ccccc1 (stereo not given),-1.65%
4,CSc1cc(C)c(C#N)c(SC)n1,-5.7%
5,CC(O)COc1ccc(C(C)(C)C)cc1 (stereo not given),-13%
6,CS(=O)(=O)c1ccc(/C=C2/C=Cc3ccccc32)cc1,15.4%
7,CC(O)CNC(C)(C)CN (stereo not given),4.4%
8,CC(SC(C)C(=O)N/N=C/C=C\c1ccccc1)C(=O)N/N=C\C=C\c1ccccc1 (stereo not given),7.8%
9,NC(=O)c1c[n+]([O-])ccc1[N+](=O)[O-],28.1%
10,COc1ccc(/C=C2\SC(c3ccc(OC)cc3)N(NC(=O)Cc3ccccc3)C2=O)cc1 (stereo not given),-63.2%
11,S=c1[nH]nc(-c2ccccc2)n1/N=C\c1ccc(-c2ccc(Cl)cc2)o1,14.8%
12,CN(CCC(=O)c1ccc2ccccc2c1)Cc1ccccc1,-1.45%
13,COc1ccccc1C(=O)O,-1.75%
14,CC(C)CC(NC(=O)C(CCC(=O)OCc1ccccc1)NC(=O)OC(C)(C)C)C(=O)NC(COCc1ccccc1)C(=O)NC(Cc1ccccc1)C(=O)O (stereo not given) (Boc-E(OBn)LS(Bn)F-OH; configuration not given here),6%
15,COC1=CC(=O)C(c2cc(O)c(OC)cc2O)=CC1=O,-8.65%
16,COc1ccc(C2N3CCCCC3[C@@H]3c4[nH]c5ccccc5c4CCN23)c(OC)c1 (stereo not given in full),6.1%
17,OC1CSCCSCCCSCCSC1,15.5%
18,CN1C2CC(=O)CC1[C@@H]1OC(c3ccccc3)O[C@H]21 (stereo not given in full),27.9%
19,CCOC(=O)C1=C(C)OC(=O)CC1C (stereo not given),9.05%
20,OCc1ccc2[n+](c1)CCC1c3ccccc3NC21 (stereo not given),-8.4%
